# In the supplement of paper PMC8728848:
# The entries come from a sample that favours the strongest signals as a whole.
# B1: WGA (Triticum vulgare) (protein)
# chain: QRCGEQGSNMECPNNLCCSQYGYCGMGGDYCGKGCQNGACWTSKRCGSQAGGATCPNNHCCSQYGHCGFGAEYCGAGCQGGPCRADIKCGSQSGGKLCPNNLCCSQWGFCGLGSEFCGGGCQSGACSTDKPCGKDAGGRVCTNNYCCSKWGSCGIGPGYCGAGCQSGGCDAVFAGAITANSTLLAE
# Tests used:
# Assay in all cases: glycan array binding signal (z-score within array); higher = stronger binding
# Conditions in all cases: glycan notation: IUPAC condensed, linker removed
# [1] = biological target: Fuc(a1-2)Gal(b1-3)GlcNAc(b1-3)[Fuc(a1-2)Gal(b1-3)GlcNAc(b1-6)]GalNAc
# Procedure, shortened: (§1)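 From the Consortium for Functional Glycomics database, 3228 arrays were curated, keeping only those whose protein sequence was available. Binding is given as a within-array Z-score averaged across arrays sharing a protein sequence and across linkers. Negative Z-scores can be read as non-binding.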
# [2] = biological target: Fuc(a1-2)Gal(b1-4)Fuc(a1-3)]GlcNAc(b1-2)Man(a1-3)[Fuc(a1-2)Gal(b1-4)[Fuc(a1-3)]GlcNAc(b1-2)Man(a1-6)]Man(b1-4)GlcNAc(b1-4)GlcNAc
# Procedure, shortened: as §1
# [3] = biological target: Fuc(a1-2)Gal(b1-4)GlcNAc(b1-2)Man(a1-3)[Fuc(a1-2)Gal(b1-4)GlcNAc(b1-2)Man(a1-6)]Man(b1-4)GlcNAc(b1-4)GlcNAc
# Procedure, shortened: as §1
# [4] = biological target: Fuc(a1-2)Gal(b1-4)[Fuc(a1-3)]GlcNAc(b1-2)Man(a1-3)[Fuc(a1-2)Gal(b1-4)[Fuc(a1-3)]GlcNAc(b1-2)Man(a1-6)]Man(b1-4)GlcNAc(b1-4)[Fuc(a1-6)]GlcNAc
# Procedure, shortened: as §1
# [5] = biological target: Fuc(a1-2)Gal(b1-4)[Fuc(a1-3)]GlcNAc(b1-3)Gal(b1-4)[Fuc(a1-3)]GlcNAc
# Procedure, shortened: as §1
# [6] = biological target: Fuc(a1-2)[Gal(a1-3)]Gal(b1-3)GalNAc(b1-3)Gal(a1-4)Gal(b1-4)Glc
# Procedure, shortened: as §1
# [7] = biological target: Fuc(a1-2)[Gal(a1-3)]Gal(b1-4)Glc
# Procedure, shortened: as §1
# [8] = biological target: Fuc(a1-2)[Gal(a1-3)]Gal(b1-4)[Fuc(a1-3)]Glc
# Procedure, shortened: as §1
# [9] = biological target: Fuc(a1-2)[GalNAc(a1-3)]Gal
# Procedure, shortened: as §1
# [10] = biological target: Fuc(a1-2)[GalNAc(a1-3)]Gal(b1-3)GlcNAc(b1-3)GalNAc
# Procedure, shortened: as §1
# [11] = biological target: Fuc(a1-2)[GalNAc(a1-4)]Gal(b1-4)GlcNAc
# Procedure, shortened: as §1
# [12] = biological target: Fuc(a1-3)[Gal(b1-4)]GlcNAc(b1-3)Gal(b1-4)[Fuc(a1-3)]GlcNAc
# Procedure, shortened: as §1
# [13] = biological target: Gal(b1-3)GalNAc(b1-3)Gal(a1-4)Gal(b1-4)Glc
# Procedure, shortened: as §1
# [14] = biological target: Gal(b1-3)GlcNAc(b1-3)Gal(b1-4)Glc
# Procedure, shortened: as §1
# [15] = biological target: Gal(b1-3)[Fuc(a1-4)]GlcNAc(b1-2)Man(a1-3)[Gal(b1-3)[Fuc(a1-4)]GlcNAc(b1-2)Man(a1-6)]Man(b1-4)GlcNAc(b1-4)[Fuc(a1-6)]GlcNAc
# Procedure, shortened: as §1
# [16] = biological target: Gal(b1-4)GlcNAc(b1-3)Gal(b1-4)Glc
# Procedure, shortened: as §1
# [17] = biological target: Gal(b1-4)GlcNAc(b1-3)Gal(b1-4)GlcNAc(b1-2)[Gal(b1-4)GlcNAc(b1-3)Gal(b1-4)GlcNAc(b1-6)]Man(a1-6)[Gal(b1-4)GlcNAc(b1-3)Gal(b1-4)GlcNAc(b1-2)Man(a1-3)]Man(b1-4)GlcNAc(b1-4)[Fuc(a1-6)]GlcNAc
# Procedure, shortened: as §1
# [18] = biological target: Gal(b1-4)GlcNAc(b1-3)Gal(b1-4)GlcNAc(b1-3)Gal(b1-4)GlcNAc(b1-3)Gal(b1-4)GlcNAc(b1-2)[Gal(b1-4)GlcNAc(b1-3)Gal(b1-4)GlcNAc(b1-3)Gal(b1-4)GlcNAc(b1-3)Gal(b1-4)GlcNAc(b1-6)]Man(a1-6)[Gal(b1-4)GlcNAc(b1-3)Gal(b1-4)GlcNAc(b1-3)Gal(b1-4)GlcNAc(b1-3)Gal(b1-4)GlcNAc(b1-2)Man(a1-3)]Man(b1-4)GlcNAc(b1-4)[Fuc(a1-6)]GlcNAc
# Procedure, shortened: as §1
# [19] = biological target: Gal(b1-4)GlcNAc(b1-3)Gal(b1-4)GlcNAc(b1-3)Gal(b1-4)GlcNAc(b1-3)Gal(b1-4)GlcNAc(b1-3)Gal(b1-4)GlcNAc(b1-2)[Gal(b1-4)GlcNAc(b1-3)Gal(b1-4)GlcNAc(b1-3)Gal(b1-4)GlcNAc(b1-3)Gal(b1-4)GlcNAc(b1-3)Gal(b1-4)GlcNAc(b1-6)]Man(a1-6)[Gal(b1-4)GlcNAc(b1-3)Gal(b1-4)GlcNAc(b1-3)Gal(b1-4)GlcNAc(b1-3)Gal(b1-4)GlcNAc(b1-3)Gal(b1-4)GlcNAc(b1-2)Man(a1-3)]Man(b1-4)GlcNAc(b1-4)[Fuc(a1-6)]GlcNAc
# Procedure, shortened: as §1
# [20] = biological target: Gal(b1-4)GlcNAc(b1-3)[Fuc(a1-3)GlcNAc(b1-6)]Gal(b1-4)Glc
# Procedure, shortened: as §1
# Gal6P(b1-4)GlcNAc = biological target: Gal6P(b1-4)GlcNAc
# Procedure, shortened: as §1
# Gal6S(b1-4)GlcNAc6S = biological target: Gal6S(b1-4)GlcNAc6S
# Procedure, shortened: as §1
# [21] = biological target: GalNAc(b1-3)Gal(a1-6)Gal(b1-4)Glc
# Procedure, shortened: as §1
# GalNAc(b1-4)GlcNAc = biological target: GalNAc(b1-4)GlcNAc
# Procedure, shortened: as §1
# [22] = biological target: GalNAc(b1-4)GlcNAc(b1-2)Man
# Procedure, shortened: as §1
# [23] = biological target: GalNAc(b1-4)GlcNAc(b1-3)GalNAc(b1-4)GlcNAc
# Procedure, shortened: as §1
# Glc(b1-4)Glc = biological target: Glc(b1-4)Glc
# Procedure, shortened: as §1
# [24] = biological target: GlcNAc(a1-4)Gal(b1-4)GlcNAc
# Procedure, shortened: as §1
# [25] = biological target: GlcNAc(a1-4)Gal(b1-4)GlcNAc(b1-3)Gal(b1-4)Glc
# Procedure, shortened: as §1
# [26] = biological target: GlcNAc(a1-4)Gal(b1-4)GlcNAc(b1-3)Gal(b1-4)GlcNAc(b1-3)Gal(b1-4)GlcNAc
# Procedure, shortened: as §1
binder,measurement,setting,value
B1,glycan array binding signal (z-score),[1],-0.344
same,glycan array binding signal (z-score),[2],-0.173
same,glycan array binding signal (z-score),[3],-0.197
same,glycan array binding signal (z-score),[4],-0.297
same,glycan array binding signal (z-score),[5],-0.365
same,glycan array binding signal (z-score),[6],-0.364
same,glycan array binding signal (z-score),[7],-0.359
same,glycan array binding signal (z-score),[8],-0.309
same,glycan array binding signal (z-score),[9],-0.082
same,glycan array binding signal (z-score),[10],-0.299
same,glycan array binding signal (z-score),[11],3
same,glycan array binding signal (z-score),[12],-0.381
same,glycan array binding signal (z-score),[13],-0.328
same,glycan array binding signal (z-score),[14],-0.373
same,glycan array binding signal (z-score),[15],-0.172
same,glycan array binding signal (z-score),[16],-0.341
same,glycan array binding signal (z-score),[17],-0.132
same,glycan array binding signal (z-score),[18],0.022
same,glycan array binding signal (z-score),[19],0.244
same,glycan array binding signal (z-score),[20],-0.275
same,glycan array binding signal (z-score),Gal6P(b1-4)GlcNAc,-0.418
same,glycan array binding signal (z-score),Gal6S(b1-4)GlcNAc6S,-0.371
same,glycan array binding signal (z-score),[21],-0.316
same,glycan array binding signal (z-score),GalNAc(b1-4)GlcNAc,2.78
same,glycan array binding signal (z-score),[22],2.71
same,glycan array binding signal (z-score),[23],2.8
same,glycan array binding signal (z-score),Glc(b1-4)Glc,-0.351
same,glycan array binding signal (z-score),[24],2.77
same,glycan array binding signal (z-score),[25],2.56
same,glycan array binding signal (z-score),[26],3.16
